Data: the supplement of paper PMC10849652
Targets with a hit are over-represented here; the source holds about 8,800 in all. About 0.5% of all pairs of compound and target were hits.

Experiments:
Assay in all cases: log2 fold change, soluble protein after heating vs DMSO (PISA); higher = thermal stabilisation; K562 lysate, 10 uM; active = over 0.2 and 3.5 SD of the protein, either way, in both replicates (recomputed)
erlotinib = compound: C#Cc1cccc(Nc2ncnc3cc(OCCOC)c(OCCOC)cc23)c1 [erlotinib]
How it was run: (§1)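 Quantification was by TMTpro 16plex LC-MS/MS with equalised channel sums, applied to the supernatant after 21,000xg for 90 min. Samples were crude K562 extract at 1 mg/mL protein in PBS pH 7.4 with 1 mM MgCl2, treated with 10 μM compound for 30 min, heated for 3 min across 48°C-58°C, pooled and brought to 0.5% NP-40 at 4°C. Values are log-two fold changes in thermal stability relative to solvent controls, from duplicates.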

[1] = compound: C/C(=N\NC(=O)C1=CC(=CC=C1)S(=O)(=O)N2CCOCC2)/C3=C(C=CC(=C3)Cl)O
How it was run: as §1

[2] = compound: C1=CC(=CC=C1C2=NC3=C(N2)C=C(C=C3)C(=O)N)OC4=CC=C(C=C4)Cl
How it was run: as §1

[3] = compound: C1=CC2=C(C=CC(=C2)/C=C\3/C(=O)NC(=NCC4=CC=CS4)S3)N=C1
How it was run: as §1

[4] = compound: C1=CC2=NC=CN=C2C=C1/C=C/3\C(=O)NC(=O)S3
How it was run: as §1

[5] = compound: C1=CC=C(C=C1)C2=NC(=C(N2)C3=CC=NC=C3)C4=CC(=C(C=C4)Cl)O
How it was run: as §1

[6] = compound: C1=CC=C2C(=C1)C3=NNC4=CC=CC(=C43)C2=O
How it was run: as §1

[7] = compound: C1CCN(C1)C(=O)NC2=CC=CC(=C2)NC3=NC=C(C(=N3)NCCC4=CN=CN4)Br
How it was run: as §1

[8] = compound: C1CN(CCC1(CC2=CC=C(C=C2)Cl)N)C3=NC=NC4=C3C=CN4
How it was run: as §1

IRAK-1-4 Inhibitor I = compound: C1COCCN1CCN2C3=CC=CC=C3N=C2NC(=O)C4=CC(=CC=C4)[N+](=O)[O-] [IRAK-1-4 Inhibitor I]
How it was run: as §1

Measured: log2 fold change

PDF (UniProt Q9HBH1)
Chain of UniProt Q9HBH1 (Q9HBH1 whole entry, looked up): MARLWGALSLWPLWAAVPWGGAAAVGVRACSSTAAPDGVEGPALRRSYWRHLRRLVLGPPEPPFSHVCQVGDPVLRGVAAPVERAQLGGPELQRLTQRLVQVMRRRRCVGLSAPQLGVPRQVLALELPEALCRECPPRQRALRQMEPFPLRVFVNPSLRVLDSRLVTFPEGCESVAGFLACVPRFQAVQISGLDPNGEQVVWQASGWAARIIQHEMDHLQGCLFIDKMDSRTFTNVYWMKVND
inactive: erlotinib 0.033 | [1] 0.07 | [2] -0.072 | [3] 0.005 | [4] -0.066 | [5] 0.066 | [6] -0.013 | [7] 0.047 | [8] -0.063 | IRAK-1-4 Inhibitor I 0.055

PTMA (UniProt P06454)
Chain of UniProt P06454 (P06454 whole entry, looked up): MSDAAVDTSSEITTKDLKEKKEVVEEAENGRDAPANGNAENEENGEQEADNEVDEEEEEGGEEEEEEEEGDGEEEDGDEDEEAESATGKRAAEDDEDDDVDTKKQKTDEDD
inactive: erlotinib -0.002 | [1] 0.062 | [2] 0.067 | [3] -0.013 | [4] -0.002 | [5] 0.01 | [6] -0.017 | [7] -0.009 | [8] -0.017 | IRAK-1-4 Inhibitor I -0.037

PRKCSH (UniProt K7ELL7)
inactive: erlotinib -0.01 | [1] -0.124 | [2] 0.004 | [3] -0.056 | [4] 0 | [5] -0.036 | [6] -0.061 | [7] -0.096 | [8] -0.038 | IRAK-1-4 Inhibitor I -0.039

PHLDB1 (UniProt Q86UU1)
Chain of UniProt Q86UU1 (Q86UU1 whole entry, looked up): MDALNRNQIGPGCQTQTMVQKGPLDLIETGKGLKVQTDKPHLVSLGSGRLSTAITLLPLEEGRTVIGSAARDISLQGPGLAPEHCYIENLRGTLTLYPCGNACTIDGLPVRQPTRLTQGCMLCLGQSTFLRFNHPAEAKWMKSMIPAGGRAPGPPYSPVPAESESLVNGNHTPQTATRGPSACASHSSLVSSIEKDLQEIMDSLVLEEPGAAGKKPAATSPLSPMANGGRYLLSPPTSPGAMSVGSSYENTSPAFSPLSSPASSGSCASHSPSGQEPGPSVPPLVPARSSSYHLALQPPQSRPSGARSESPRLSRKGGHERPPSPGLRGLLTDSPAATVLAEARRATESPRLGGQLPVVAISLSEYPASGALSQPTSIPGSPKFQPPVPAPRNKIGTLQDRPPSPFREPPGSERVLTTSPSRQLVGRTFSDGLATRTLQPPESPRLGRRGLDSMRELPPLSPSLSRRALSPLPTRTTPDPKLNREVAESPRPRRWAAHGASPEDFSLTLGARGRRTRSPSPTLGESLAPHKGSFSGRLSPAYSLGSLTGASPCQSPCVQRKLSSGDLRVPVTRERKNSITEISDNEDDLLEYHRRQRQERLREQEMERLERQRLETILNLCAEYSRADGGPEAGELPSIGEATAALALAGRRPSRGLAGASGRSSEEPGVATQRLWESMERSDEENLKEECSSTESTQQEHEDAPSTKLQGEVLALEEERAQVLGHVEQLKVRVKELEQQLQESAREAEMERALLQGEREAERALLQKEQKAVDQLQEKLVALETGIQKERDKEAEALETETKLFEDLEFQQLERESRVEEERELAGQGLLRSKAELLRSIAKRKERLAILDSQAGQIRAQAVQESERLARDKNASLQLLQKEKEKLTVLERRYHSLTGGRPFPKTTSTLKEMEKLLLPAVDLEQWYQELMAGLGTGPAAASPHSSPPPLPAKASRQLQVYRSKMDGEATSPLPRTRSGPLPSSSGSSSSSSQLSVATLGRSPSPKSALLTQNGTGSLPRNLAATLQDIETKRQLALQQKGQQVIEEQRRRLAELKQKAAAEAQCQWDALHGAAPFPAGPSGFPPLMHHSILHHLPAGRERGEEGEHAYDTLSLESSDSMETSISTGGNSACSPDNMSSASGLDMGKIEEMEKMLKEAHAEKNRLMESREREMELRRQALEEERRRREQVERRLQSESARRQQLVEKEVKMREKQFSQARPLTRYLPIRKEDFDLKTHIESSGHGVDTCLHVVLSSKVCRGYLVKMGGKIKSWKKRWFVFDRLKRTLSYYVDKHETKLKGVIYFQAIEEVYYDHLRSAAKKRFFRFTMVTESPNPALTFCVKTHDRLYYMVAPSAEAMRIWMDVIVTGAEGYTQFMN
inactive: erlotinib 0.01 | [1] -0.044 | [2] 0.032 | [3] -0.081 | [4] -0.031 | [5] 0.101 | [6] -0.158 | [7] -0.032 | [8] 0.068 | IRAK-1-4 Inhibitor I -0.044

POLA1 (UniProt P09884)
inactive: erlotinib 0.009 | [1] -0.039 | [2] -0.02 | [3] -0.015 | [4] -0.036 | [5] 0.084 | [6] -0.005 | [7] -0.034 | [8] 0.015 | IRAK-1-4 Inhibitor I -0.003

PTPN2 (UniProt P17706)
Chain of UniProt P17706 (P17706 whole entry, looked up): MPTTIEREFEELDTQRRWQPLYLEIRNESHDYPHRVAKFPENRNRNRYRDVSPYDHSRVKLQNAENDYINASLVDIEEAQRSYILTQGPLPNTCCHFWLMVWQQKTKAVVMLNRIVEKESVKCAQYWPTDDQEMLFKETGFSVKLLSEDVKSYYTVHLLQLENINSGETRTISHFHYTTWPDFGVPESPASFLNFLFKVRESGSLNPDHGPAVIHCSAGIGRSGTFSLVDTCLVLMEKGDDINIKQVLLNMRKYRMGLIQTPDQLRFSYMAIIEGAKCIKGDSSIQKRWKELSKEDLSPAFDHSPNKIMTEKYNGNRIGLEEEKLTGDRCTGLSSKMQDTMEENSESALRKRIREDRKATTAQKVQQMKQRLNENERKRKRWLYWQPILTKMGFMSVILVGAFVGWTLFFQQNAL
inactive: erlotinib 0.028 | [1] 0.119 | [2] -0.005 | [3] 0.006 | [4] 0.019 | [5] -0.045 | [6] -0.033 | [7] 0 | [8] 0.046 | IRAK-1-4 Inhibitor I -0.017

PRKACA (UniProt P17612)
inactive: erlotinib -0.033 | [1] -0.056 | [2] 0.049 | [3] 0.016 | [4] -0.015 | [5] -0.015 | [6] 0.034 | [7] 0.234 | [8] 0.34 | IRAK-1-4 Inhibitor I 0.015

PRKCSH (UniProt P14314)
inactive: erlotinib -0.027 | [1] 0.013 | [2] 0.01 | [3] -0.012 | [4] -0.012 | [5] 0.023 | [6] 0.07 | [7] 0.027 | [8] -0.027 | IRAK-1-4 Inhibitor I 0.005

PTPN23 (UniProt Q9H3S7)
Chain of UniProt Q9H3S7 (Q9H3S7 whole entry, looked up): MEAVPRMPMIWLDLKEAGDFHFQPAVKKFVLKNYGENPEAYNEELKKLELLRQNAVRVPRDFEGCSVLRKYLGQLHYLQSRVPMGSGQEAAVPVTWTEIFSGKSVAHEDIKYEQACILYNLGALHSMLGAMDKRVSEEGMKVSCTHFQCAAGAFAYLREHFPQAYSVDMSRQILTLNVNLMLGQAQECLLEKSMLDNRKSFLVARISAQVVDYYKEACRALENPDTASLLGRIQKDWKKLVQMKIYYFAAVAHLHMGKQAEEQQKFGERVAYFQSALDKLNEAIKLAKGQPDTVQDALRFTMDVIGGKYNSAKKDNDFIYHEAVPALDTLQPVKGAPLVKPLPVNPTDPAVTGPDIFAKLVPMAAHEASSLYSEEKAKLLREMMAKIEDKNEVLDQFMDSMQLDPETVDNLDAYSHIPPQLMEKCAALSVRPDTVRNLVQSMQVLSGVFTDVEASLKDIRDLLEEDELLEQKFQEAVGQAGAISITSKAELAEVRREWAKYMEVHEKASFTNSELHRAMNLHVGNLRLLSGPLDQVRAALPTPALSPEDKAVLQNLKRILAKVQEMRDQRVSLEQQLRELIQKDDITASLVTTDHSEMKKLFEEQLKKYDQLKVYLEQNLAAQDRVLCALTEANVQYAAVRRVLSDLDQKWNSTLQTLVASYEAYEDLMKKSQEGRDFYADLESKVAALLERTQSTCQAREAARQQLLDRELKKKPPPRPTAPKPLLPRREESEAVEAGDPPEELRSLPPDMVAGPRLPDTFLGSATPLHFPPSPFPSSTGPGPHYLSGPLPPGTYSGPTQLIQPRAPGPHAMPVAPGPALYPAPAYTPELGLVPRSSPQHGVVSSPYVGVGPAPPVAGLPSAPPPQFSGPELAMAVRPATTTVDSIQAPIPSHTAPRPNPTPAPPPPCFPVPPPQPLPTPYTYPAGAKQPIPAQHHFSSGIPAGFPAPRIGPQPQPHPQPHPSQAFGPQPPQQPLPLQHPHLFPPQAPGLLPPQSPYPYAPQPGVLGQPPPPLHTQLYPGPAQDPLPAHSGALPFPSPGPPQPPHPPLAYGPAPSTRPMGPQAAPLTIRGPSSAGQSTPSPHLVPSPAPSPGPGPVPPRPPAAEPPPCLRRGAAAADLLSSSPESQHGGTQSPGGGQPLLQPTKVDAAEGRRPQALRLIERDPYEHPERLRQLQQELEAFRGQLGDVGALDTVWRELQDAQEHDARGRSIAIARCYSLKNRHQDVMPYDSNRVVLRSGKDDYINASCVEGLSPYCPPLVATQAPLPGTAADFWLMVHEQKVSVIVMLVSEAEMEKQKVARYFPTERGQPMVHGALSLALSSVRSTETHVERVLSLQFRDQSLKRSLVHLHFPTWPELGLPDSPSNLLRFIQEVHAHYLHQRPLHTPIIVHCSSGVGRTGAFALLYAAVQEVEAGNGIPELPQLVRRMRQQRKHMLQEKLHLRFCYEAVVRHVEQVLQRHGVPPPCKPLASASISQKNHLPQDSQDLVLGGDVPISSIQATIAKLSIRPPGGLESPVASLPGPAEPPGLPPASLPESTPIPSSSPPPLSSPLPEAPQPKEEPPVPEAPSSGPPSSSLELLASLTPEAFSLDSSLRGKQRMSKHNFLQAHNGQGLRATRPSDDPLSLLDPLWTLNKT
inactive: erlotinib 0.017 | [1] -0.029 | [2] 0.016 | [3] -0.01 | [4] -0.023 | [5] 0.008 | [6] -0.028 | [7] -0.013 | [8] -0.003 | IRAK-1-4 Inhibitor I -0.004

PDXK (UniProt O00764)
inactive: erlotinib -0.003 | [1] 0.02 | [2] 0.103 | [3] -0.019 | [4] -0.02 | [5] -0.008 | [6] 0.021 | [7] 0.037 | [8] -0.012 | IRAK-1-4 Inhibitor I 0.018

PFN1 (UniProt P07737)
Chain of UniProt P07737 (P07737 whole entry, looked up): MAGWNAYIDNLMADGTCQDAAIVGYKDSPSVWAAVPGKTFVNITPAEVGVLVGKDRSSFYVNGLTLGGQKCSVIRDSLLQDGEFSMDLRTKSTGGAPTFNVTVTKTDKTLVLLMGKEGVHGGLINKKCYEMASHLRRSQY
inactive: erlotinib -0.022 | [1] -0.017 | [2] 0.01 | [3] 0.019 | [4] -0.007 | [5] -0.006 | [6] 0.015 | [7] -0.002 | [8] 0.01 | IRAK-1-4 Inhibitor I -0.007

PI4K2B (UniProt Q8TCG2)
inactive: erlotinib 0.023 | [1] 0.035 | [2] -0.041 | [3] -0.089 | [4] -0.002 | [5] -0.047 | [6] 0.009 | [7] -0.07 | [8] 0.136 | IRAK-1-4 Inhibitor I 0.026

PLEKHA5 isoform 6 (UniProt Q9HAU0)
Chain of UniProt Q9HAU0 (Q9HAU0 whole entry, looked up): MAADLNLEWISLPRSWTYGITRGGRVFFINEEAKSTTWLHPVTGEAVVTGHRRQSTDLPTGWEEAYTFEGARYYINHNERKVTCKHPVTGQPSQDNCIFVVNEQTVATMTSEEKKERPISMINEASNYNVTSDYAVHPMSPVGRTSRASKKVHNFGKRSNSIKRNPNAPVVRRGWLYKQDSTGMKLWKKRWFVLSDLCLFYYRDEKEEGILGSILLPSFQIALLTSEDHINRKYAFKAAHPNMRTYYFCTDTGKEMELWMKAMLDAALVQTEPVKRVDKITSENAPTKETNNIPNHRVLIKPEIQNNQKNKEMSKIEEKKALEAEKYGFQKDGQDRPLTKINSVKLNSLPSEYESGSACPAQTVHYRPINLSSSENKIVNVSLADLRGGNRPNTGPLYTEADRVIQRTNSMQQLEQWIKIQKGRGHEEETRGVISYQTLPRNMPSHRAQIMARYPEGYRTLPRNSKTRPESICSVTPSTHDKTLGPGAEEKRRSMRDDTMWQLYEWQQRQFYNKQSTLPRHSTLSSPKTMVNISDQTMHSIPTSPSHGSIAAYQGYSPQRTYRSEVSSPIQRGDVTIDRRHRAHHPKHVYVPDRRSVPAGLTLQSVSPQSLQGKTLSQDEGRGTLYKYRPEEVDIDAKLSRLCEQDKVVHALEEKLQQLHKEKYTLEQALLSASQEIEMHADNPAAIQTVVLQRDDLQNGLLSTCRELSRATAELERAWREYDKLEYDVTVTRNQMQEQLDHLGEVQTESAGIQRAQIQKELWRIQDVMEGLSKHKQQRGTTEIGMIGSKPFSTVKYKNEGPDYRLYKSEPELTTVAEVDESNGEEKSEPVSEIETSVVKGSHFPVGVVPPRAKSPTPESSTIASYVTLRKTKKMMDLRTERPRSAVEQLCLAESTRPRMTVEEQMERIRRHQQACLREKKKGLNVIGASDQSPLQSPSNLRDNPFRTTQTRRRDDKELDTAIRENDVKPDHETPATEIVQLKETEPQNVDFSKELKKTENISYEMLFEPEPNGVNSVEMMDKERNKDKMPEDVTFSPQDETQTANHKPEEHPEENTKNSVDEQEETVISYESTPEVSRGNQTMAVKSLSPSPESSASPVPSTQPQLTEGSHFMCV
inactive: erlotinib -0.007 | [1] -0.021 | [2] 0.016 | [3] -0.058 | [4] 0.087 | [5] -0.021 | [6] -0.007 | [7] -0.002 | [8] -0.04 | IRAK-1-4 Inhibitor I 0.019

POLD1 (UniProt P28340)
inactive: erlotinib 0.016 | [1] -0.05 | [2] 0.013 | [3] 0.008 | [4] -0.008 | [5] 0.015 | [6] -0.029 | [7] -0.006 | [8] 0.007 | IRAK-1-4 Inhibitor I -0.01
